ChEMBL document CHEMBL3988442, “University of Dundee, Small-Polar-MMV Screening Library” (2021)
About 13,000 (27%) of roughly 48,000 compounds showed an effect of 50% or more. The list shows a part of the results.

test system: Wolbachia pipientis; test: Anti-Wolbachia Cell-Based Screen; assay type: functional; set-up: scale not given: in the data most compounds retested in dose-response had high values; settings: 5 µM

First: Cc1nc2cc(C(=O)N(CCC#N)CC3CCCO3)ccc2[nH]1 (stereo not given)
Second: N#CCCN(CC1CCCO1)C(=O)c1ccc2nonc2c1 (stereo not given)
The “Percent Effect” value of the first is lower: 103.2% for the first, 113% for the second.

Going from `N#CCCN(c1ccc(F)cc1)S(=O)(=O)CC1CCCCO1` (stereo not given) to `N#CCCN(CCC#N)C(=O)c1cccc(N2CCNC2=O)c1`, the “Percent Effect” value falls from -8.338% to -11.85%.

Compared with `Cc1nc2cc(C(=O)N(CCC#N)CCC#N)ccc2n1C`, `Cc1nc2ccc(C(=O)N(CCC#N)CCC#N)cc2nc1C` is lower in “Percent Effect” value: -0.9305% for the first, -2.079% for the second.

Compared with `CN(Cc1ccc2nonc2c1)C(=O)c1ccc(C2CCCO2)s1` (stereo not given), `CCS(=O)(=O)c1ccc2oc([C@H]3CCN(Cc4ccncc4)C3)nc2c1` is higher in “Percent Effect” value: -9.176% for the first, -3.63% for the second.

Compared with `CCC(C)CS(=O)(=O)NCCc1csc(N2CCCC2)n1` (stereo not given), `CCS(=O)(=O)CCNC1CCN(c2nc3ccc(Cl)cc3s2)CC1` is lower in “Percent Effect” value: -21.99% for the first, -46.95% for the second.

First: COCC(C)N(Cc1ccccc1OC)C(=O)c1cc(C)[nH]c(=O)c1 (stereo not given)
Second: COCCN(C)Cc1ccc(OC)c(OC(F)F)c1
The “Percent Effect” value of the first is lower: -10.95% for the first, -5.242% for the second.

Compared with `O=C(COc1cccc(F)c1)N1C[C@@H](CN2CCCC2)C[C@H](CO)C1`, `O=C(COc1cccc(F)c1)N1C[C@H](CO)C[C@H](CN2CCCC2)C1` is lower in “Percent Effect” value: -0.02776% for the first, -0.9347% for the second.

Going from `NC(=O)CN1CCC(C(=O)NCC(O)c2cccc(F)c2)CC1` (stereo not given) to `C[C@]1(O)CN(CCC(N)=O)CC[C@@H]1Oc1cccc(F)c1`, the “Percent Effect” value rises from 3.405% to 109.4%.

First: O=C(O)C(F)(F)F.O=C1CC2(CCN(CCO)C2)CN1c1cccc(F)c1 (stereo not given)
Second: CN1CC(=O)N(c2cccc(F)c2)CC12CCN(CCO)C2.O=C(O)C(F)(F)F.O=C(O)C(F)(F)F (stereo not given)
The “Percent Effect” value of the first is higher: 6.062% for the first, 1.497% for the second.

First: C[C@]1(O)CN(CC(=O)N2CCCC2)CC[C@@H]1Oc1cccc(F)c1
Second: C[C@]1(O)CN(CCO)CC[C@@H]1Oc1cccc(F)c1
The “Percent Effect” value of the first is higher: 121.7% for the first, 120.3% for the second.

Compared with `CC(Oc1cccc(F)c1)C(=O)N(CC(N)=O)C1CCCC1` (stereo not given), `OC(CN1CCCc2cc(OC(F)F)ccc21)Cn1cccn1` (stereo not given) is higher in “Percent Effect” value: -28.68% for the first, -16.69% for the second.

Compared with `CCn1ncc2c1NC(=O)CC2c1cnc(NCc2ccccc2)nc1` (stereo not given), `CN1N=C(C(=O)N2CCCC(CCc3ccccc3)C2)CCC1=O` (stereo not given) is lower in “Percent Effect” value: 4.243% for the first, -44.22% for the second.

First: Cc1ccc(N2CCCC(N3CCC4(CC3)OCCO4)C2=O)cc1 (stereo not given)
Second: Cc1ccc(OC2(C(=O)N(C)Cc3ccoc3)CCNCC2)cc1
The “Percent Effect” value of the first is higher: -7.017% for the first, -12.66% for the second.

First: COc1ccc2c(c1)CN(C)C(=O)CCN2CC(O)C(F)(F)F (stereo not given)
Second: COc1ccc2c(c1)CN(C)C(=O)CCN2CC(O)C(C)(C)C (stereo not given)
The “Percent Effect” value of the first is higher: 104.6% for the first, 100.8% for the second.

First: COc1ccc2c(c1)CCN(CCC(=O)O)CC2
Second: COC(=O)C(C)N1CCCc2cc(OC)ccc2C1 (stereo not given)
The “Percent Effect” value of the first is lower: -10.19% for the first, -9.406% for the second.

Going from `COc1ccc2c(c1)CCCN(C(C)C(=O)NC(C)C)C2` (stereo not given) to `CC(C)N1CCC(C(=O)NC[C@H]2CCc3ccccc3O2)CC1`, the “Percent Effect” value rises from -4.844% to -3.949%.

Going from `O=C(CNc1nc(C2CC2)ns1)N1CCc2sccc2C1` to `CC(C)c1nc(C2CCCN(C(=O)CCc3cscn3)C2)no1` (stereo not given), the “Percent Effect” value rises from -3.427% to 114.7%.

Going from `CC(C)c1nc(C2CCCN(C(=O)CCn3ccnc3)C2)no1` (stereo not given) to `CC(C)c1nc(C2CCCN(C(=O)CCCn3ccnc3)C2)no1` (stereo not given), the “Percent Effect” value rises from -0.5429% to 94.72%.

Going from `Cc1nc(C2CCCN(C(=O)CN3CCCNC3=O)C2)sc1C` (stereo not given) to `Cc1nc(C2CCCN(C(=O)CN3CCCC3=O)C2)sc1C` (stereo not given), the “Percent Effect” value falls from 6.53% to -7.822%.

Going from `CCS(=O)(=O)CC(=O)N1CCCC(c2noc(C(C)C)n2)C1` (stereo not given) to `CC(C)c1nc(C2CCCN(C(=O)CS(=O)(=O)C(C)C)C2)no1` (stereo not given), the “Percent Effect” value falls from -6.108% to -11.89%.

First: CC(C)c1nc(C2CCCN(C(=O)CN3CCCNC3=O)C2)no1 (stereo not given)
Second: CC(C)c1nc(C2CCCN(C(=O)CN(C)S(C)(=O)=O)C2)no1 (stereo not given)
The “Percent Effect” value of the first is higher: 6.733% for the first, -21.51% for the second.

Going from `CC(C)c1nc(C2CCCN(C(=O)CCCn3cccn3)C2)no1` (stereo not given) to `Cc1nc(C2CCCN(C(=O)CCCn3cccn3)C2)no1` (stereo not given), the “Percent Effect” value falls from 95.04% to 10.77%.

First: Cc1nc(C2CCCN(C(=O)CCCn3cccn3)C2)sc1C (stereo not given)
Second: Cc1nc(C2CCCN(C(=O)CCCn3ccnc3C)C2)no1 (stereo not given)
The “Percent Effect” value of the first is higher: 112.1% for the first, -5.463% for the second.

First: CCN(Cc1cccc(NC(=O)COCCOC)c1)C(C)=O
Second: COC(=O)CCNC(=O)c1ccc(NC(=O)N(C)CC(C)(C)C)cc1
The “Percent Effect” value of the first is lower: -8.699% for the first, 28.42% for the second.

First: CCc1c(C)nn(CC(=O)NC(C)c2n[nH]c(C)n2)c1C (stereo not given)
Second: CCCc1cc(CNC2CCN(c3cc(C(C)C)nc(C)n3)CC2)on1
The “Percent Effect” value of the first is lower: 2.562% for the first, 93.6% for the second.

First: Cc1noc(C2CCN(c3oc(C)nc3C#N)CC2)n1
Second: CCCc1cc(CNC2CCN(c3nc(C)cc(C)n3)CC2)on1
The “Percent Effect” value of the first is lower: -7.205% for the first, 99.03% for the second.

Compared with `Cc1nccn1CCCC(=O)N1CCCC(c2noc(C(C)C)n2)C1` (stereo not given), `Cc1cc(C)nc(N2CCC(NCCSc3nnnn3C)CC2)n1` is lower in “Percent Effect” value: 94.02% for the first, -14.51% for the second.

Going from `O=C1O[C@@H]2CN(Cc3ccccn3)C[C@@H]2N1CCCc1ccc(F)cc1` to `CCCc1cc(CNC2CCN(c3nc4ccccc4s3)CC2)on1`, the “Percent Effect” value rises from 2.234% to 114.2%.

Going from `CCCc1cc(CNC2CCN(c3cc(C)nc(N)n3)CC2)on1` to `CCCc1cc(N2CCC(NC3CCOCC3)CC2)nc(C)n1`, the “Percent Effect” value falls from 82.71% to 29.8%.

First: CCCc1cc(CNC(=O)Cc2cc(C)no2)on1
Second: CCCc1cc(N2CCC(NC3CCS(=O)(=O)C3)CC2)nc(C)n1 (stereo not given)
The “Percent Effect” value of the first is higher: 0.033% for the first, -13.12% for the second.

Going from `CCCc1cc(N2CCC(NCC3(O)CCN(C)CC3)CC2)nc(C)n1` to `CCCc1cc(N2CCC(N[C@H]3CC[C@H](O)CC3)CC2)nc(C)n1`, the “Percent Effect” value rises from -6.496% to -4.932%.

First: Cc1n[nH]c(SCCNC2CCN(c3nc4ccccc4s3)CC2)n1
Second: Cc1ccc(C(=O)N2CCN(c3ncnc4nc(N)ccc34)CC2)o1
The “Percent Effect” value of the first is higher: -0.1074% for the first, -4.077% for the second.

For `Cc1noc(C)c1S(=O)(=O)NCC(C)(O)c1ccc2c(c1)OCO2` (stereo not given), the “Percent Effect” value was 22.76%.
